Test systems include DU-145 prostate; K-562 leukemia; MALME-3M melanoma; MDA-MB-231 breast; RXF 393 renal; SF-268 CNS; SF-295 CNS; SF-539 CNS; UACC-257 melanoma; M14 melanoma; HCT-15 colon; HT29 colon; SNB-75 CNS; SNB-19 CNS; U251 CNS; PC-3 prostate; SK-MEL-5 melanoma; UACC-62 melanoma; LOX IMVI melanoma; SK-MEL-28 melanoma.
Holding throughout (experiment): NCI-60 one-dose screen, 48 h (100 = growth as untreated, 0 = no growth, -100 = all killed)
Holding throughout (details): 10 µM unless noted

About 83,000 compounds went through this panel and 20% of them were active in at least one assay; those are over-represented in the sample as a whole.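 Note: values are percent growth. 100 is the growth of untreated cells, values between 100 and 0 indicate rising inhibition; between -100 and 0 indicates cell death.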 Values without a mark were called inactive. Calls of active or inactive are those of the source. The calls were made as follows: active = growth percent below 10; inactive = the rest.

Consider `O=C(/C=C1\C(=O)N(Cc2ccccc2)c2ccccc21)c1cc2ccccc2oc1=O`, for which the growth was 104% in the experiment with DU-145 prostate; 1.52% (active) in the experiment with K-562 leukemia; 68.9% with MALME-3M melanoma; 81% with MDA-MB-231 breast; 86.1% in the experiment with RXF 393 renal; 95.6% in the experiment with SF-268 CNS. Further, the growth is 104% in the experiment on SF-295 CNS; 98.9% in the experiment on SF-539 CNS; 107% with UACC-257 melanoma; 85.1% in the experiment on M14 melanoma; 31.8% with HCT-15 colon; 113% in the experiment on HT29 colon. Besides, the growth was 88% in the experiment on SNB-75 CNS; 102% in the experiment with SNB-19 CNS; 98.4% in the experiment on U251 CNS; 90.7% with PC-3 prostate; 90.2% in the experiment with SK-MEL-5 melanoma; 79.5% in the experiment on UACC-62 melanoma. The growth is 85.2% in the experiment with LOX IMVI melanoma and 92.1% in the experiment with SK-MEL-28 melanoma.
Turning to `Cc1ccc(C2CC(c3ccc(NC(=S)Nc4ccccc4)cc3)=NN2c2ccc(S(N)(=O)=O)cc2)cc1` (stereo not given), the growth is 19.7% in the experiment on DU-145 prostate; 22.7% in the experiment with K-562 leukemia; -0.146% (active) in the experiment on MALME-3M melanoma; 15.2% with MDA-MB-231 breast; -16.1% (active) in the experiment on RXF 393 renal; 15.6% in the experiment on SF-268 CNS. Further, the growth was 8.39% (active) in the experiment on SF-295 CNS; 10.3% in the experiment on SF-539 CNS; 36.6% in the experiment on UACC-257 melanoma; 19% with M14 melanoma; 4.26% (active) in the experiment with HCT-15 colon; 1.32% (active) in the experiment with HT29 colon. Besides, the growth in the experiment with SNB-75 CNS was 21.4%; in the experiment with SNB-19 CNS, 23.1%; in the experiment on U251 CNS, 5.8% (active); with PC-3 prostate, 7.16% (active); with SK-MEL-5 melanoma it was 27.9%; with UACC-62 melanoma, 17%. In addition, the growth with LOX IMVI melanoma is 14.9%; in the experiment on SK-MEL-28 melanoma it was -57.7% (active).
Take `Clc1ccc(-c2nc3ccc(-c4nnc(SCc5ccccc5)o4)cc3[nH]2)cc1`: the growth is 54.9% in the experiment on DU-145 prostate; 36.7% with K-562 leukemia; 29.4% with MALME-3M melanoma; -11.9% (active) in the experiment with MDA-MB-231 breast; -4.87% (active) with RXF 393 renal; 60% with SF-268 CNS. In addition, the growth was -73.4% (active) in the experiment on SF-295 CNS; -28% (active) with SF-539 CNS; 62.2% in the experiment with UACC-257 melanoma; 67.9% in the experiment on M14 melanoma; -28.9% (active) in the experiment with HCT-15 colon; 41.5% with HT29 colon. For the same compound, the growth in the experiment with SNB-75 CNS is 40.4%; in the experiment on SNB-19 CNS it was 27%; with U251 CNS, -8.55% (active); in the experiment on PC-3 prostate, 25.1%; with SK-MEL-5 melanoma, 20.9%; with UACC-62 melanoma, 37.7%. The growth in the experiment with LOX IMVI melanoma was 4.07% (active); in the experiment with SK-MEL-28 melanoma, 58.3%.
For the compound `O=C(c1ccc(O)cc1)C1[C@H](c2ccc(Cl)cc2)[C@@H](c2ccccc2)NC12C(=O)Nc1ccc(Br)cc12` (stereo not given in full), the growth in the experiment on DU-145 prostate is 13.4%; in the experiment with K-562 leukemia it was -41.7% (active); in the experiment with MALME-3M melanoma, -49% (active); in the experiment with MDA-MB-231 breast, -79.4% (active); with RXF 393 renal, -85.9% (active); in the experiment with SF-268 CNS it was 3.93% (active). The growth is -60.8% (active) in the experiment on SF-295 CNS; -37.5% (active) in the experiment on SF-539 CNS; 65.9% with UACC-257 melanoma; -56.8% (active) in the experiment with M14 melanoma; -67% (active) in the experiment with HCT-15 colon; -68.1% (active) in the experiment with HT29 colon. For the same compound, the growth with SNB-75 CNS was -13% (active); with SNB-19 CNS, -2.97% (active); with U251 CNS it was -62% (active); in the experiment on PC-3 prostate, -16% (active); with SK-MEL-5 melanoma it was -93.3% (active); with UACC-62 melanoma, -40% (active). The growth is -100% (active) with LOX IMVI melanoma and -5.57% (active) in the experiment with SK-MEL-28 melanoma.
Consider `COc1cc(/C=C/C(=O)c2cnn(-c3cc(=O)[nH]c4ccc(Cl)cc34)c2C)cc(OC)c1OC`, for which the growth was -72.8% (active) in the experiment on DU-145 prostate; -12.4% (active) in the experiment with K-562 leukemia; -20.4% (active) in the experiment on MALME-3M melanoma; -5.1% (active) in the experiment on MDA-MB-231 breast; -84.1% (active) in the experiment with RXF 393 renal; -23.8% (active) with SF-268 CNS. The growth with SF-295 CNS is -71.5% (active); in the experiment on SF-539 CNS, -69.3% (active); with UACC-257 melanoma, -33.8% (active); in the experiment on M14 melanoma it was -49% (active); in the experiment with HCT-15 colon, -40.2% (active); with HT29 colon, -71.9% (active). The growth in the experiment on SNB-75 CNS is -11.4% (active); in the experiment on SNB-19 CNS it was -68.9% (active); in the experiment on U251 CNS it was -65.7% (active); in the experiment with PC-3 prostate, -26.9% (active); in the experiment on SK-MEL-5 melanoma it was -88.9% (active); in the experiment on UACC-62 melanoma, -49.1% (active). The growth in the experiment on LOX IMVI melanoma is -60.8% (active); in the experiment with SK-MEL-28 melanoma, -69.2% (active).
As for `CC(C)C[C@H](NC(=O)[C@@H]1CCCCCCCCCCC(=O)N[C@@H](CC(=O)N2CCC[C@@H]2C2CCCC2)C(=O)N1)B(O)O`, the growth in the experiment on DU-145 prostate was 6.72% (active); in the experiment with K-562 leukemia, 0.735% (active); in the experiment on MALME-3M melanoma it was -75.1% (active); in the experiment with MDA-MB-231 breast, -72.4% (active); in the experiment on RXF 393 renal, -84.8% (active); with SF-268 CNS, 4.67% (active). Further, the growth with SF-295 CNS was -93.4% (active); in the experiment with SF-539 CNS it was -44.8% (active); with UACC-257 melanoma, -31% (active); in the experiment on M14 melanoma, -48.2% (active); in the experiment with HCT-15 colon, -36.7% (active); with HT29 colon, -18% (active). For the same compound, the growth in the experiment on SNB-75 CNS is -77% (active); in the experiment on SNB-19 CNS, 6.18% (active); with U251 CNS it was -50.7% (active); in the experiment on PC-3 prostate, 8.18% (active); in the experiment on SK-MEL-5 melanoma it was -92% (active); in the experiment on UACC-62 melanoma, -86.8% (active). Also, the growth in the experiment with LOX IMVI melanoma is -93.3% (active); in the experiment with SK-MEL-28 melanoma, -5.72% (active).
Consider `COc1ccccc1/C=C/c1cccc(NC(=S)NCCCCN(C)C)c1`, for which the growth with DU-145 prostate was -69% (active); in the experiment on K-562 leukemia, 1.56% (active); in the experiment on MALME-3M melanoma, -90.6% (active); in the experiment with MDA-MB-231 breast, -89.8% (active); in the experiment with RXF 393 renal it was -94.2% (active); with SF-268 CNS, 6.05% (active). Besides, the growth in the experiment on SF-295 CNS is -100% (active); in the experiment on SF-539 CNS, -93% (active); with UACC-257 melanoma, -82.6% (active); in the experiment on M14 melanoma it was -74% (active); with HCT-15 colon, -100% (active); in the experiment with HT29 colon, -59% (active). Moreover, the growth was -80.1% (active) in the experiment with SNB-75 CNS; -84.1% (active) in the experiment on SNB-19 CNS; -64.7% (active) with U251 CNS; -46.9% (active) with PC-3 prostate; -97% (active) with SK-MEL-5 melanoma; -98.5% (active) in the experiment with UACC-62 melanoma. For the same compound, the growth is -98.4% (active) with LOX IMVI melanoma and -98.8% (active) with SK-MEL-28 melanoma.

Source of the values: PubChem BioAssay (NCI).
